According to PubChem BioAssay (NCATS):
Results filed as inconclusive are left out. Activity calls are given as the source filed them. The call rests on the fitted dose curve; in most records, active means well fitted curve in the direction sought with a large enough effect; inconclusive means small, poorly fitted or top-dose-only effect, or another doubt; inactive means no such curve, though single readings can be large; an effect the other way counts as inactive or inconclusive. Where a SMILES comes first, the peptide text is derived from it. [ ]: non-standard residue; d: D form. ξ: configuration not given here. ξPhe(βξ-Me) = CC(c1ccccc1)C(N)C(=O)O; GABA = NCCCC(=O)O

Legend:
JEG-3 = test: Primary qHTS to identify gynecologic anti-cancer compounds using libraries of approved drugs and bioactive compounds (AID 1345084); details: Gynecologic cancer cell panel viability, ATPlite luminescence, 48 h; series mostly up to 57.5 µM; further: nearly all actives have a fitted effect of over 55% in size
Procedure, shortened: (§1)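 ATP-based viability (ATPlite), 1,000 cells/well, 16 h pre-incubation, 48 h compound at 37 C, 5% CO2, 15 min RT before read.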

OV90 = test: as above; details: Gynecologic cancer cell panel viability, ATPlite luminescence, 48 h; series mostly up to 57.5 µM
Procedure, shortened: as §1

PA-1 = test: as above; details: Gynecologic cancer cell panel viability, ATPlite luminescence, 48 h; series mostly up to 57.5 µM
Procedure, shortened: as §1

SKOV3 = test: as above; details: Gynecologic cancer cell panel viability, ATPlite luminescence, 48 h; series mostly up to 57.5 µM
Procedure, shortened: as §1

Tov112D = test: as above; details: Gynecologic cancer cell panel viability, ATPlite luminescence, 48 h; series mostly up to 57.5 µM
Procedure, shortened: as §1

Tov-21-G = test: as above; details: Gynecologic cancer cell panel viability, ATPlite luminescence, 48 h; series mostly up to 57.5 µM
Procedure, shortened: as §1

[1] = Drug repurposing screens with cells derived from glioblastoma tumor samples (AID 1345199); details: GBM patient neurospheres viability, ATP luminescence, 48 h; further: nearly all actives have a fitted effect of over 40% in size
Procedure, shortened: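 Four patient lines of CD133+ GBM neurospheres were screened at several concentrations; hits were retested in those lines plus three slower-growing GBM lines, using 48-hour treatment and ATP-based viability.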
On the % scale 0 is the no-effect control and ±100 the full control effect.

O=C(O)C[C@@H](NC(=O)c1cc(-c2ccc(-c3ccncc3)cc2)cs1)c1ccccc1
inactive: Potency (JEG-3) | Potency (OV90) | Potency (PA-1) | Potency (SKOV3) | Potency (Tov112D)

CC(C(=O)O)C1CCC2(C)C3C(=O)C=C4C(CCC(=O)C4(C)C)C3(C)CCC12C (centres undefined)
inactive: Potency (JEG-3) | Potency (OV90) | Potency (PA-1) | Potency (Tov-21-G) | Potency (Tov112D)

FC(F)(F)c1cc(C(F)(F)F)c2ccc3nc(-c4nnco4)cn3c2n1
inactive: Potency (JEG-3) | Potency (OV90) | Potency (PA-1) | Potency (Tov-21-G) | Potency (Tov112D)

O=C(O)Cc1nn(Cc2nc3cc(C(F)(F)F)ccc3s2)c(=O)c2nccnc12
inactive: Potency (JEG-3) | Potency (OV90) | Potency (PA-1) | Potency (Tov-21-G) | Potency (Tov112D)

OC[C@H]1O[C@@H](n2cnc3c2NC=NC[C@H]3O)C[C@@H]1O
inactive: Potency (JEG-3) | Potency (OV90) | Potency (PA-1) | Potency (Tov-21-G) | Potency (Tov112D) | activity, negative = cell killing ([1]; at 45.9 µM (top of the series), tumour line B) 2.62% | activity, negative = cell killing ([1]; at 45.9 µM (top of the series), tumour line D) -21% | activity, negative = cell killing ([1]; at 46 µM (top of the series), tumour line A) -9.89% | activity, negative = cell killing ([1]; at 46.1 µM (top of the series), tumour line C) 8.32%

CC1CCC2(C(=O)OC3OC(CO)C(O)C(O)C3O)CCC3(C(=O)O)C(=CCC4C5(C)CCC(OC6OC(C)C(O)C(O)C6O)C(C)(C)C5CCC43C)C2C1C (centres undefined)
inactive: Potency (JEG-3) | Potency (OV90) | Potency (PA-1) | Potency (Tov-21-G) | Potency (Tov112D)

COC(=O)C1=COC(O[C@@H]2O[C@H](CO)[C@@H](O)[C@H](O)[C@H]2O)/C(=C\COC(=O)c2ccc(OC3OC(CO)C(O)C(O)C3O)c(OC)c2)C1CC(=O)OCCc1ccc(O)cc1 (some centres undefined)
inactive: activity change, negative = cytotoxicity (JEG-3) 2.03% [at 11.6 µM] | activity change, negative = cytotoxicity (OV90) 1.39% [at 11.6 µM] | activity change, negative = cytotoxicity (PA-1) -0.972% [at 11.6 µM] | activity change, negative = cytotoxicity (Tov-21-G) 2.92% [at 11.6 µM] | activity change, negative = cytotoxicity (Tov112D) 6.58% [at 11.6 µM]

C[C@@H](O)[C@H](N)C(=O)N1CCC[C@H]1C(=O)N1CCC[C@H]1C(=O)N[C@H](C(N)=O)[C@@H](C)O (H-TPPT-NH2)
inactive: activity change, negative = cytotoxicity (JEG-3) -0.985% [at 11.6 µM] | activity change, negative = cytotoxicity (OV90) -0.207% [at 11.6 µM] | activity change, negative = cytotoxicity (PA-1) -4.12% [at 11.6 µM] | activity change, negative = cytotoxicity (Tov-21-G) 0.205% [at 11.6 µM] | activity change, negative = cytotoxicity (Tov112D) 6.35% [at 11.6 µM]

CC1(C)CCCC2(C)C(CO)C3CCC2C31 (centres undefined)
inactive: Potency (JEG-3) | Potency (OV90) | Potency (PA-1) | Potency (Tov-21-G) | Potency (Tov112D)

COC(=O)C1C(CC(C)=O)C=CC(O)C12Oc1cc(C)cc(O)c1C2=O (centres undefined)
inactive: Potency (JEG-3) | Potency (OV90) | Potency (PA-1) | Potency (Tov-21-G) | Potency (Tov112D)

CC[C@@H](c1ccc(F)c(F)c1)n1c(C(=O)OC)c(-c2ccno2)[nH]c1=S
inactive: Potency (JEG-3) | Potency (OV90) | Potency (PA-1) | Potency (Tov-21-G) | Potency (Tov112D)

CC(=O)[C@@H]1CC[C@]2(C(=O)O)CC[C@]3(C)C(CCC4[C@@]5(C)CC[C@H](O)C(C)(C)C5CC[C@]43C)C12 (some centres undefined)
inactive: Potency (JEG-3) | Potency (OV90) | Potency (PA-1) | Potency (Tov-21-G) | Potency (Tov112D)

COc1ccc2cc(OCC3(C(=O)O)CN(C(=O)c4ccc(F)cc4)C3)ccc2c1
inactive: Potency (JEG-3) | Potency (OV90) | Potency (PA-1) | Potency (Tov-21-G) | Potency (Tov112D)

C=C(C)C1CC2(CO)C(=CC1=O)CCC(O)C2C (centres undefined)
inactive: Potency (JEG-3) | Potency (OV90) | Potency (PA-1) | Potency (Tov-21-G) | Potency (Tov112D)

O=C1N(CC2CCCCN2)CCN1c1ccccc1 (centres undefined)
inactive: Potency (JEG-3) | Potency (OV90) | Potency (PA-1) | Potency (Tov-21-G) | Potency (Tov112D)

CCc1c(CC(N)=O)c2cc(OCCCP(=O)(O)O)ccc2n1Cc1ccccc1
inactive: Potency (JEG-3) | Potency (OV90) | Potency (PA-1) | Potency (Tov-21-G) | Potency (Tov112D)

Nc1nc(CC(=O)Nc2ccc(CCNCC(O)c3ccccc3)cc2)cs1 (centres undefined)
inactive: Potency (JEG-3) | Potency (OV90) | Potency (PA-1) | Potency (Tov-21-G) | Potency (Tov112D)

Cc1nn(C)c2c1C(c1ccc(C(F)(F)F)cc1)C(C#N)=C(N)O2 (centres undefined)
inactive: Potency (JEG-3) | Potency (OV90) | Potency (PA-1) | Potency (Tov-21-G) | Potency (Tov112D)

CC(C)CC1NC(=O)C(C(C)c2ccccc2)NC(=O)C(C(C)C)NC(=O)C(C)NC(=O)CCCNC(=O)C(Cc2c[nH]c3ccccc23)NC(=O)C(C)NC1=O (stereo not drawn) (cyclo([GABA]AV[ξPhe(βξ-Me)]LAW); configuration not given here)
inactive: Potency (JEG-3) | Potency (OV90) | Potency (PA-1) | Potency (Tov-21-G) | Potency (Tov112D)

COC(=O)C1=COC(OC2OC(CO)C(O)C(O)C2O)C2C1CC(OC(=O)C(O)CC(=O)O)C2C (centres undefined)
inactive: Potency (JEG-3) | Potency (OV90) | Potency (PA-1) | Potency (Tov-21-G) | Potency (Tov112D)

COCC(=O)N1CCc2cc(-c3csc(NC(=O)c4cc(OC)cc(OC)c4)n3)ccc21
inactive: Potency (JEG-3) | Potency (OV90) | Potency (PA-1) | Potency (Tov-21-G) | Potency (Tov112D)

O=C1NC(=Nc2ccccc2F)S/C1=C\c1ccc(C(=O)O)cc1
inactive: Potency (JEG-3) | Potency (OV90) | Potency (PA-1) | Potency (Tov-21-G) | Potency (Tov112D)
